Compound activity (PubChem BioAssay)
Only some compounds are listed: those with a hit (about 7.5% of all), similar ones and a draw of the others.
ELG1 genotox – qHTS screen for small molecules that induce genotoxicity in human embryonic kidney (HEK293T) cells expressing luciferase-tagged ELG1 | HEK293T ELG1-luciferase reporter, luminescence, 16 h | actives 1.3% (n = 330,000) | AID 504466, 2011 | Potency, µM (top dose mostly 46 µM), for inactives: top-dose activity change, positive = activation, usual class: activators; note: % of control where 0% means no effect; nearly all actives have a fitted effect of over 60% in size
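After overnight (16 hr) compound treatment at 37 °C, ELG1-luciferase HEK293T cells were lysed with ONE-Glo; luminescence quantified 30 min later at room temperature.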
Rab9 promoter act – qHTS Assay for Rab9 Promoter Activators; Potency, µM (series often up to 9.22 µM), for inactives: at the top dose activation, negative = inhibition, usual class: activators; actives 2.8% (n = 320,000); AID 485297, 2010; Huh7 Rab9 promoter-luciferase reporter, luminescence, 24 h; note: % of control where 0% means no effect; nearly all actives have a fitted effect of over 60% in size
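Huh7 cells stably carrying Rab9 promoter–luciferase reporter, plated 1500 cells/well, compound added after 2 h and incubated 24 h at 37 °C; luciferase luminescence then read after 10 min with detection reagent.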
SMN2 splice enh – qHTS Assay for Enhancers of SMN2 Splice Variant Expression; HEK293 SMN2-luciferase splicing reporter, luminescence, 30-36 h; Potency, µM (series often up to 46.1 µM), for inactives: top-dose activity change, positive = activation, hits mostly activators; actives 2.8% (n = 210,000); note: % of control where 0% means no effect; nearly all actives have a fitted effect of over 55% in size
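qHTS luciferase splicing reporter: luminescence rises when SMN2 exon 7 is included in transfected HEK293 cells. Compound exposure lasted 30-36 h at 37C, with 4.5 mM final sodium butyrate as control, followed by a ONE-Glo read.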
Luc counter – Counterscreen for Luciferase (Kinase-Glo TM) Inhibition | Luciferin 4-monooxygenase (Photuris pensylvanica), Q27757 | Kinase-Glo luciferase, ATP luminescence, 8 min | Potency, µM (top dose mostly 38.3 µM), for inactives: at the top dose activity change, negative = inhibition, most hits filed as inhibitors | actives 0.28% (n = 200,000); note: % is set by controls: 0 for no effect and ±100 for the full control effect; nearly all actives have a fitted effect of over 60% in size
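Light output from Kinase-Glo luciferase with luciferin and 10 uM ATP in 50 mM imidazole pH 7.2, KCl, MgCl2, Tween 20, BSA; compound pin-delivered, 8-min ambient incubation, then luminescence read.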
FLuc modulator – qHTS profiling assay for firefly luciferase inhibitor/activator using purifed enzyme and Km concentrations of substrates (counterscreen for miR-21 project); Luciferin 4-monooxygenase (Photinus pyralis), P08659; purified FLuc, Km substrates, luminescence inhibition; Potency, µM (top dose mostly 57.5 µM), inactives show at the highest dose activity change, negative = inhibition, actives largely listed as inhibitors; actives 6.9% (n = 360,000); AID 588342, 2011;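 note: plate controls were vehicle for no effect and reference inhibitor for full effect; nearly all actives have a fitted effect of over 55% in size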
Target sequence (P08659 whole entry, looked up): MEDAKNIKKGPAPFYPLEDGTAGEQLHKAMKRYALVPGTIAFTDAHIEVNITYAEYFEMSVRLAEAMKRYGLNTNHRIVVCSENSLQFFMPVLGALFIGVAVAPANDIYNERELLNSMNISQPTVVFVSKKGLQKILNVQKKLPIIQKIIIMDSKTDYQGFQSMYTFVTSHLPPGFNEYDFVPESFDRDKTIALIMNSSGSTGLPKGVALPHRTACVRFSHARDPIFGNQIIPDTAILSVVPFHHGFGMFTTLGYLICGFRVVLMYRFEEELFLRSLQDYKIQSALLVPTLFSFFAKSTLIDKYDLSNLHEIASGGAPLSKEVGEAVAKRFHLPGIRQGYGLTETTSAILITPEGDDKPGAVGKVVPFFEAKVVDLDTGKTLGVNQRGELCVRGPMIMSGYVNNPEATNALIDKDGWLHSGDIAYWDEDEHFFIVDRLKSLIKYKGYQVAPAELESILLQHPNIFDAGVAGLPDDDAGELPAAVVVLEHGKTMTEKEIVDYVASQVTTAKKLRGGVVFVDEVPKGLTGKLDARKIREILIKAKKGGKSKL
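Purified P. pyralis luciferase (10nM final) with 10uM D-luciferin and 10uM ATP (Km levels) in 50mM Tris acetate pH 7.5, 10mM Mg acetate, 0.01% Tween-20, 0.05% BSA; qHTS 6-point titration, ~60 µM downward; luminescence read.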
NPC1 promoter act – qHTS Assay for NPC1 Promoter Activators. Huh7 NPC1 promoter luciferase reporter, 24 h. Potency, µM (titrated, usually from 9.22 µM), for the others: top-dose activation, most hits filed as activators. actives 2.4% (n = 320,000). AID 485313, 2010; note: % of control where 0% means no effect; nearly all actives have a fitted effect of over 60% in size
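Quantitative HTS used a cell-based reporter: Huh7 cells stably bearing the NPC1 promoter upstream of luciferase were treated with compounds for 24 h, and promoter activation was read as luminescence.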
* marks the source's active call; other numbers are inactive results; ? = inconclusive; . = no result given. Calls come from the whole dose curve; as a rule, active = well fitted curve in the direction sought with a large enough effect; inconclusive = small, poorly fitted or top-dose-only effect, or another doubt; inactive = no such curve, though single readings can be large; an effect the other way counts as inactive or inconclusive. Potency is the fitted concentration of half-maximal effect.

SMILES	ELG1 genotox	Rab9 promoter act	SMN2 splice enh	Luc counter	FLuc modulator	NPC1 promoter act
Cc1ccc(NC(=O)COC(=O)C2CC2)cc1Cl	3%	1%	.	.	15µM*	-2%
O=C(c1ccc(-n2cncn2)c([N+](=O)[O-])c1)N1CCN(S(=O)(=O)c2cccc(F)c2)CC1	2%	10%	.	.	6%	-4%
Cc1c(N=C/C=C/c2ccccc2)c(=O)n(-c2ccccc2)n1C	3%	10%	-2%	-2%	19µM*	-3%
CCc1nnc(NC(=O)C=C(C)C)s1	?	?	10µM*	2%	?	?
C=CCSc1nnc(-c2ccc([N+](=O)[O-])cc2)o1	?	4µM*	?	1%	17µM*	3.5µM*
O=C(/C=C/c1cccs1)NC(=S)NNC(=O)c1ccccc1O	-8%	-41%	-70%	2%	?	-36%
Oc1c(C2=NCCNC(C(F)(F)F)=C2)ccc2ccccc12	9.2µM*	2.2µM*	11µM*	-3%	4.8µM*	2.8µM*
O=C(CN1CCN(c2ccc(F)cc2)CC1)Nc1nccs1	-7%	-7%	.	.	0%	2%
O=C(CCSc1ccccc1)NC1CCCC1	?	1%	21%	-3%	15µM*	3%
COc1ccc(OC(=O)c2cc(-c3ccc4c(c3)OCCO4)on2)cc1	.	.	.	.	7.6µM*	.
O=C(NN1C(=O)c2ccccc2C1=O)c1ccc2c(c1)C(=O)N(CC1CCCO1)C2=O (stereo unspecified)	9%	1%	.	.	?	1%
COc1ccc(-c2cc(CCCC(=O)NCCc3ccccc3)no2)cc1	6%	?	.	.	7.6µM*	?
CC1CCCCN1C(=O)CSc1nnc(-c2cccs2)o1 (stereo unspecified)	?	2.2µM*	.	.	21µM*	3.5µM*
CC(=O)Nc1ccc(Nc2nc(-c3sc(NC(C)=O)nc3C)cs2)cc1	-10%	-3%	.	.	?	-12%
CC(C)COc1ccc(/C(=N/O)c2ccccc2)cc1	?	22%	-14%	19%	17µM*	20%
C/C(=N\OC(=O)c1ccc(F)cc1)c1ccc(F)c(F)c1	0%	?	.	.	1.7µM*	0%
O=c1c(-c2ccc(F)cc2)coc2cc(O)ccc12	?	3.5µM*	78%	?	13µM*	3.2µM*
COc1cccc(NC(=O)c2nn(-c3ccc(C)cc3)c(=O)n(C)c2=O)c1	.	.	.	.	-2%	.
CC1CCN(C(=O)Cn2cc(SCc3ccccc3)c3ccccc32)CC1	.	.	.	.	-11%	.
Cc1nc(NC(=O)c2ccccc2)sc1-c1csc(Nc2ccc(C(=O)O)cc2)n1	-7%	?	.	.	0.48µM*	23%
CCOC(=O)c1ccc(NC(=O)c2ccc(NC(=O)c3ccccc3)cc2)cc1	?	-4%	?	-2%	-1%	-4%
COc1cccc(C(=O)NC(=S)Nc2nnn(C)n2)c1	10%	-4%	13%	-5%	1%	-1%
O=C(CSc1nc(=O)n2ccccc2n1)NCc1ccccc1Cl	2%	-7%	.	.	2%	-3%
O=c1cc(-c2ccccc2)nc2nc(-c3ccccc3)[nH]n12	18µM*	?	18µM*	7%	11µM*	?
Cc1cc(C(=O)COC(=O)c2ccc(O)cc2)c(C)n1CC1CCCO1 (stereo unspecified)	?	4µM*	23%	-6%	4.8µM*	1.8µM*
SMILES	ELG1 genotox	Rab9 promoter act	SMN2 splice enh	Luc counter	FLuc modulator	NPC1 promoter act
O=C(NC(=S)N1CCCc2ccccc21)c1ccc(Cl)cc1	16%	26%	?	0%	6.7µM*	15%
CC(=O)c1ccc(-c2nc3ccccc3n2C)o1	21µM*	?	11µM*	?	21µM*	?
O=C1CC(c2ccccc2)Sc2ccccc2N1Cc1ccccc1F (stereo unspecified)	.	.	-4%	.	?	.
CCc1ccc(OC(=O)c2cccnc2)cc1	0%	0%	.	.	11µM*	-4%
Cc1cc(=O)n2[nH]c(-c3ccccc3Cl)cc2n1	-1%	8%	-14%	0%	24µM*	2%
O=C(CCn1ccnc1)Nc1cc(Cl)ccc1O	-1%	7%	.	.	1%	-1%
CCOc1ccc(C2Nc3ccccc3-c3nnc(SCc4ccccc4)nc3O2)cc1OC (stereo unspecified)	.	.	-4%	.	?	.
Cc1ccc(NC(=O)N2CCCc3ccccc32)cc1C	?	20%	.	.	21µM*	17%
CCn1c(/C=C/c2ccccc2)nc2ccccc2c1=O	-7%	0%	.	2%	-17%	-1%
CCS(=O)(=O)c1cccc(C(=O)Nc2ccc(-c3nc4ccccc4s3)c(O)c2)c1	.	.	.	.	5%	.
COc1ccc(C(=O)NNC(=O)C(=O)Nc2cccc3ccccc23)cc1	4%	10%	.	.	-8%	-1%
CCN1CCc2c(sc(-n3cccc3)c2C(C)NC(=O)Nc2cc(Cl)c(OC)cc2OC)C1 (stereo unspecified)	.	.	.	.	5%	.
O=C(N/N=C/c1cccnc1)c1ccc2ccccc2c1O	?	27%	.	.	5.4µM*	13%
CN1CCN(/C=N/c2sc3c(c2C#N)CCCCC3)CC1	?	2.2µM*	16µM*	-2%	12µM*	2.5µM*
Cc1cccc(NC(=O)Nc2ccc(C)cc2Br)c1	?	?	13µM*	-2%	?	?
CC(=O)N1CCN(c2ccc(NC(=O)c3ccc4c(c3)OCCO4)cc2)CC1	6%	1%	-17%	-5%	?	-1%
C[C@H](NC(=O)OC(C)(C)C)c1nnc(SCc2ccc(Cl)cc2Cl)o1	.	.	-63%	.	-17%	.
Cc1ccc(CNC(=O)CCc2nc3cccnc3n2Cc2ccccc2)cc1	.	.	-12%	.	7%	.
CCOc1ccc(C2C(C(=O)Nc3ccccc3OC)=C(C)Nc3c(C(=O)Nc4cccc(C)c4)cnn32)cc1 (stereo unspecified)	.	.	.	.	2%	.
Cc1cccc(C(=O)Nc2nc3c(s2)CCCC3)c1	.	.	.	.	1.3µM*	.
O=C(CCN1C(=O)c2ccccc2C1=O)Nc1ccc(-c2nc3ccccc3s2)cc1	10µM*	0.4µM*	.	.	?	1.3µM*
CCC(CC)C(=O)NCCc1cc2cc(C)c(C)cc2[nH]c1=O	-9%	-4%	15%	2%	0%	-5%
